Assay results: PubChem BioAssay (EPA / NIEHS)
Results filed as inconclusive are left out. Activity calls are given as the source filed them. Rule for the calls: active = hit-call score of the fitted dose curve at least 0.9, where 1 is the maximum; inconclusive = response in the unintended direction; inactive = score below 0.9.

Assays:
[1] = target: human Vascular Endothelial Growth Factor Receptor 1 (VEGFR1), FLT1 (gene 2321) (UniProt P17948); test: NVS_ENZ_hVEGFR1: NovaScreen (NVS) Enzymatic Assay for human Vascular Endothelial Growth Factor Receptor 1 (VEGFR1) (AID 2283226)
Procedure, shortened: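 Cell-free assay of recombinant human VEGFR1 kinase with substrate, measured 1 h after dosing; fluorescence with electrophoretic mobility-shift separation of substrate and product, referenced to DMSO; primary screen at 25 uM in duplicate, actives then run in concentration series.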

[2] = target: human Vascular Endothelial Growth Factor Receptor 2 (VEGFR2), KDR (gene 3791) (UniProt P35968); test: NVS_ENZ_hVEGFR2: NovaScreen (NVS) Enzymatic Assay for human Vascular Endothelial Growth Factor Receptor 2 (VEGFR2) (AID 2283230)
Sequence of human Vascular Endothelial Growth Factor Receptor 2 (VEGFR2), KDR (gene 3791) (P35968 whole entry, looked up): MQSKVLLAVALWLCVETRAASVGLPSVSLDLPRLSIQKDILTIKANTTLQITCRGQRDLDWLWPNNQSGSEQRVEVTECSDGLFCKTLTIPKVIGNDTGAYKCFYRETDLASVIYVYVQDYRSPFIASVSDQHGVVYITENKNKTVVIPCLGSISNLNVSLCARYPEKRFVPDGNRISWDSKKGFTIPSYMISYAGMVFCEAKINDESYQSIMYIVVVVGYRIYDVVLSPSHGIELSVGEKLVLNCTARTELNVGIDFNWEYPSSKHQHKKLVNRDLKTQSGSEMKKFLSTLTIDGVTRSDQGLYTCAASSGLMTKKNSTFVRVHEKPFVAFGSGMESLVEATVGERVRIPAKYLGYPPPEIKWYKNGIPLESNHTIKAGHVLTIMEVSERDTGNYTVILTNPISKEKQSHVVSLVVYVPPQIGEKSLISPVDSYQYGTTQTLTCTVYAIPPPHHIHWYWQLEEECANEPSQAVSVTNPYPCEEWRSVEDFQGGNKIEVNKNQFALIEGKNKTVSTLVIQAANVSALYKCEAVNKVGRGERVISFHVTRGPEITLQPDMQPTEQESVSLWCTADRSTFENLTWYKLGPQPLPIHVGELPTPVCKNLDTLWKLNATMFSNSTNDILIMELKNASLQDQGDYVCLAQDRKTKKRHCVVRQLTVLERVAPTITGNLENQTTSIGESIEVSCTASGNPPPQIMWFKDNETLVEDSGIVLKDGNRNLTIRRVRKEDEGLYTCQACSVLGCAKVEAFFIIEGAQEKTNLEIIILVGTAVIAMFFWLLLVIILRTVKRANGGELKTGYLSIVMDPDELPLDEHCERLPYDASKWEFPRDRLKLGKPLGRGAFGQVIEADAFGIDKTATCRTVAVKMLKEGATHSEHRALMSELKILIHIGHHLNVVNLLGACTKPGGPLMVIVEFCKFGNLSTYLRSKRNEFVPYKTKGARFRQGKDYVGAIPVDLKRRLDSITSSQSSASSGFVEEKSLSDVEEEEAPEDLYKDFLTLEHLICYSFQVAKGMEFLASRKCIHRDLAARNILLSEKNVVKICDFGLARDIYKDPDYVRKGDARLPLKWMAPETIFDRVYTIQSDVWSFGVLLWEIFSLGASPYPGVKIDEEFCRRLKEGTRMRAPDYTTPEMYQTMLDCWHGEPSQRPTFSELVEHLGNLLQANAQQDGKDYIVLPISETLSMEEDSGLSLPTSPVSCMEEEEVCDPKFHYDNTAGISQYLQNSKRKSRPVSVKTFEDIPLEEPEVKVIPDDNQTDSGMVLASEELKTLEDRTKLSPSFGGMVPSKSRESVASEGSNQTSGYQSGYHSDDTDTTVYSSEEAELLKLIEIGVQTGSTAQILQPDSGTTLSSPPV
Procedure, shortened: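 Cell-free recombinant VEGFR2 kinase, fluorescent substrate with electrophoretic mobility-shift separation; read 1 h after dosing. Screened at 25 uM in duplicate, hits to concentration-response up to 50 uM; loss-of-signal versus DMSO.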

[3] = target: guinea pig Leukotriene D4 Receptor (LTD4), CYSLTR1 (gene 100135514) (UniProt Q2NNR5); test: NVS_GPCR_gLTD4: NovaScreen (NVS) G Protein-Coupled Receptor Assay for guinea pig Leukotriene D4 Receptor (LTD4) (AID 2283248)
Procedure, shortened: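 Radioligand displacement on guinea pig lung membranes, 1 h incubation, filtration and scintillation counting; DMSO as negative control. Duplicate 25 uM primary screen, then singleton concentration-response up to 50 uM.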

[4] = test system: guinea pig Muscarinic, Peripheral (Mperiperal) Receptor, Non-selective Binding, gene 100379235; test: NVS_GPCR_gMPeripheral_NonSelective: NovaScreen (NVS) G Protein-Coupled Receptor Assay for guinea pig Muscarinic, Peripheral (Mperiperal) Receptor, Non-selective Binding (AID 2283250)
Procedure, shortened: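 Guinea pig bladder membranes, radioligand binding read 1 h after dosing by filter scintillation counting; loss of signal vs DMSO. Primary duplicate screen at 25 uM, then concentration-response up to 50 uM.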

[5] = target: human Serotonin, 5-Hydroxytryptamine Receptor 5A (5HT5A), HTR5A (gene 3361) (UniProt P47898); test: NVS_GPCR_h5HT5A: NovaScreen (NVS) G Protein-Coupled Receptor Assay for human Serotonin, 5-Hydroxytryptamine Receptor 5A (5HT5A) (AID 2283251)
Sequence of human Serotonin, 5-Hydroxytryptamine Receptor 5A (5HT5A), HTR5A (gene 3361) (P47898 whole entry, looked up): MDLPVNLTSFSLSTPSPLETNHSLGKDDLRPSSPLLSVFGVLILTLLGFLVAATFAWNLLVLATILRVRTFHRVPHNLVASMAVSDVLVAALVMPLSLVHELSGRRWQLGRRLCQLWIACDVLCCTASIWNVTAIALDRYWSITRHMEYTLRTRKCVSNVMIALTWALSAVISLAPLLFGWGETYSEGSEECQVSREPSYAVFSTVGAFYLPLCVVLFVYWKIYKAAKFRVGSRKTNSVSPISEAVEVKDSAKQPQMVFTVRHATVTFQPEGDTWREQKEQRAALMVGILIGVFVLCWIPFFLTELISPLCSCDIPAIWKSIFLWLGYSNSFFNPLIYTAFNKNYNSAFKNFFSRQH
Procedure, shortened: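 Cell-free radioligand displacement binding on HEK293-derived membrane protein, 1 h incubation, filter-based scintillation counting. Primary screen in duplicate at 25 uM, actives followed in concentration series; loss of signal fitted versus DMSO.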

[6] = target: human Serotonin, 5-Hydroxytryptamine Receptor 6 (5HT6), HTR6 (gene 3362) (UniProt P50406); test: NVS_GPCR_h5HT6: NovaScreen (NVS) G Protein-Coupled Receptor Assay for human Serotonin, 5-Hydroxytryptamine Receptor 6 (5HT6) (AID 2283253)
Sequence of human Serotonin, 5-Hydroxytryptamine Receptor 6 (5HT6), HTR6 (gene 3362) (P50406 whole entry, looked up): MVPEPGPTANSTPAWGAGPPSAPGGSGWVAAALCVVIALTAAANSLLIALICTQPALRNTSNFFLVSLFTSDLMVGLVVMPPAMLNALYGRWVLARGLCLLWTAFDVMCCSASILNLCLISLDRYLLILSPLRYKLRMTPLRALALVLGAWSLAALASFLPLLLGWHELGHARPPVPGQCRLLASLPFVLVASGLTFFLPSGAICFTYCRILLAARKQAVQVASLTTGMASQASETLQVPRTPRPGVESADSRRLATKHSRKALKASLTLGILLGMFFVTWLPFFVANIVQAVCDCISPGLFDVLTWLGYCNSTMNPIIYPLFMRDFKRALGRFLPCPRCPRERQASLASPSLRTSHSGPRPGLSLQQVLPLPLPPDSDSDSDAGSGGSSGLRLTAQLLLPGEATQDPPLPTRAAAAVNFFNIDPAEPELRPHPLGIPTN
Procedure, shortened: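 Radioligand binding to 5HT6 in HEK293-derived membranes, cell-free, 1 h after dosing; bound ligand measured by filter-based scintillation counting. Primary screen in duplicate at 25 uM; actives retested in concentration series.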

[7] = target: human Tropomyosin Receptor Kinase A (TRKA), NTRK1 (gene 4914) (UniProt P04629); test: NVS_ENZ_hTrkA: NovaScreen (NVS) Enzymatic Assay for human Tropomyosin Receptor Kinase A (TRKA) (AID 2283224)
Procedure, shortened: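 Recombinant human TrkA activity read after 1 h by fluorescence with electrophoretic mobility shift separating substrate and product. Primary screen in duplicate at 25 uM; actives were rerun in concentration-response up to 50 uM. Loss of signal versus DMSO.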

[8] = target: rabbit Imidazoline 2 Central (I2C), CKB (gene 100009085) (UniProt P00567); test: NVS_ENZ_rabI2C: NovaScreen (NVS) Enzymatic Assay for rabbit Imidazoline 2 Central (I2C) (AID 2283228)
Sequence of rabbit Imidazoline 2 Central (I2C), CKB (gene 100009085) (P00567 whole entry, looked up): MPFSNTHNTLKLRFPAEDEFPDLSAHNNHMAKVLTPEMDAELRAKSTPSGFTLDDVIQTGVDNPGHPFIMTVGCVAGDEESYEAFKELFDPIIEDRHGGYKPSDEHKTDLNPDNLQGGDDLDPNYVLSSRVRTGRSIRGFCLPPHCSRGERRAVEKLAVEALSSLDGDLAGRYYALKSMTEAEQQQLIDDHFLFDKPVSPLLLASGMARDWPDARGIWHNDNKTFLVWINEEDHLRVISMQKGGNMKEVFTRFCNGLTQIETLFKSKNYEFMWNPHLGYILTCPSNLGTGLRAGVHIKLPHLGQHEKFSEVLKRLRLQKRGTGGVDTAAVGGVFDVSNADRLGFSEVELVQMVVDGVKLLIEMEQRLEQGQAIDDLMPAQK
Procedure, shortened: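 Rabbit brain membranes, cell-free; readout by filter-based scintillation counting 1.5 hours after dosing, loss of signal vs DMSO. Initial duplicate test at 25 uM, then concentration-response with 50 uM top concentration.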

[9] = target: sheep Cyclooxygenase-1 (Cox1), PTGS1 (gene 443551) (UniProt P05979); test: NVS_ENZ_oCOX1: NovaScreen (NVS) Enzymatic Assay for sheep Cyclooxygenase-1 (Cox1) (AID 2283239);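 note: actives reduce cyclooxygenase activity so potencies are for inhibitors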
Sequence of sheep Cyclooxygenase-1 (Cox1), PTGS1 (gene 443551) (P05979 whole entry, looked up): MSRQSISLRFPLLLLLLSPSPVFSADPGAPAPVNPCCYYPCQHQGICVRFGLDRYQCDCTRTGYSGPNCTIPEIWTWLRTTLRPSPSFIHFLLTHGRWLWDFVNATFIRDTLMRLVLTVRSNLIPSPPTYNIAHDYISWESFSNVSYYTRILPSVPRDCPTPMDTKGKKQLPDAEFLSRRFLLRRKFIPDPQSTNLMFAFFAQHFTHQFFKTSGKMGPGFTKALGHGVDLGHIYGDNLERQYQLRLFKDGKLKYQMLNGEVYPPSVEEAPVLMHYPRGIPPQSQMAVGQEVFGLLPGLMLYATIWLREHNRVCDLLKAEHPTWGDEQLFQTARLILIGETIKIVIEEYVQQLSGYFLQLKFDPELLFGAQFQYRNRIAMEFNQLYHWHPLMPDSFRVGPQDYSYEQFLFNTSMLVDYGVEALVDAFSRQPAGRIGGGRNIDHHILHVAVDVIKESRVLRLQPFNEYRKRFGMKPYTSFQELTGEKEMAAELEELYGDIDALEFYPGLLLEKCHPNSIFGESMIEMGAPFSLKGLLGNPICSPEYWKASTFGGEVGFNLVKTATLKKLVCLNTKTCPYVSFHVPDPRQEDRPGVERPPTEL
Procedure, shortened: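 Absorbance read-out of cyclooxygenase activity in a cell-free preparation from sheep seminal vesicles, taken 0.66 hour after dosing. Initial testing was in duplicate at 25 uM, and confirmatory testing was run in concentration series.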

[10] = target: bovine Dopamine Receptor (DR), Non-selective Binding, DRD1 (gene 281125) (UniProt Q95136); test: NVS_GPCR_bDR_NonSelective: NovaScreen (NVS) G Protein-Coupled Receptor Assay for bovine Dopamine Receptor (DR), Non-selective Binding (AID 2283241)
Sequence of bovine Dopamine Receptor (DR), Non-selective Binding, DRD1 (gene 281125) (Q95136 whole entry, looked up): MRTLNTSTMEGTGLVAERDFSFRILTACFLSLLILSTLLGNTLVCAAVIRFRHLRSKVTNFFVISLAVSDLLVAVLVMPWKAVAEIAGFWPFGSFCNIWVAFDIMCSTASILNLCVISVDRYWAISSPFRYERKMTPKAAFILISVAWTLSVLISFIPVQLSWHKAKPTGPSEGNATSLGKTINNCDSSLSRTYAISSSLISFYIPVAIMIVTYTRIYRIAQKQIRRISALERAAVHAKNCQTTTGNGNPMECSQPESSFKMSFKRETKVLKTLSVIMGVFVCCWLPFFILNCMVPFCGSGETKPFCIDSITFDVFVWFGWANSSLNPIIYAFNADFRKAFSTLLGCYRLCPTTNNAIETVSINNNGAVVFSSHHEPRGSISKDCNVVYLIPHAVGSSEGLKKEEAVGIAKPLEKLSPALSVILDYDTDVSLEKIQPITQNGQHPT
Procedure, shortened: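 Bovine striatal membranes; radioligand displacement read by filtration and scintillation counting 1 h after dosing, loss of signal vs DMSO. Screened in duplicate at 25 uM, then concentration-response for hits.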

[11] = NVS_GPCR_bNPY_NonSelective: NovaScreen (NVS) G Protein-Coupled Receptor Assay for bovine Neuropeptide Y (NPY) Receptor, Non-selective Binding (AID 2283245)
Procedure, shortened: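 Bovine hippocampal membranes incubated 1 hour with radioligand and test chemical. Bound ligand measured by filter-based scintillation counting. Single-concentration screen at 25 uM in duplicate, then concentration-response up to 50 uM.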

[12] = target: guinea pig Opioid, Kappa 1 Receptor (OpiateK), OPRK1 (gene 100135587) (UniProt P41144); test: NVS_GPCR_gOpiateK: NovaScreen (NVS) G Protein-Coupled Receptor Assay for guinea pig Opioid, Kappa 1 Receptor (OpiateK) (AID 2283252);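 note: radioligand displacement from kappa opioid receptor in guinea pig cerebellar membranes; active means reduced radioligand binding relative to DMSO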
Sequence of guinea pig Opioid, Kappa 1 Receptor (OpiateK), OPRK1 (gene 100135587) (P41144 whole entry, looked up): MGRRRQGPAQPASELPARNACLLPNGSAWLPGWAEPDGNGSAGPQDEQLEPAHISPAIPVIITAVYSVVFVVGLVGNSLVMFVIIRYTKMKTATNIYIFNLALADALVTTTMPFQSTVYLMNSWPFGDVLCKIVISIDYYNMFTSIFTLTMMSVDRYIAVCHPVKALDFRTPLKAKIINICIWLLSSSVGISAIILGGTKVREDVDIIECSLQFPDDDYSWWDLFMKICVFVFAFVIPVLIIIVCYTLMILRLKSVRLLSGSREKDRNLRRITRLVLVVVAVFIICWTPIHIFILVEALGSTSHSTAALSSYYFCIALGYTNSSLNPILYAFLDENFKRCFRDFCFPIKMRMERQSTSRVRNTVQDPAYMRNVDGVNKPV
Procedure, shortened: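 Guinea pig cerebellar membranes, radioligand displacement with filter-based scintillation counting, 2 h after dosing. Primary screen single concentration 25 uM in duplicate; actives retested in concentration series; loss of binding fitted versus DMSO.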

[13] = target: Adenosine receptor A1 (Bos taurus) (UniProt P28190); test: NVS_GPCR_bAdoR_NonSelective: NovaScreen (NVS) G Protein-Coupled Receptor Assay for bovine Adenosine Receptor (AdoR), Non-selective Binding (AID 2283244)
Sequence of Adenosine receptor A1 (Bos taurus) (P28190 whole entry, looked up): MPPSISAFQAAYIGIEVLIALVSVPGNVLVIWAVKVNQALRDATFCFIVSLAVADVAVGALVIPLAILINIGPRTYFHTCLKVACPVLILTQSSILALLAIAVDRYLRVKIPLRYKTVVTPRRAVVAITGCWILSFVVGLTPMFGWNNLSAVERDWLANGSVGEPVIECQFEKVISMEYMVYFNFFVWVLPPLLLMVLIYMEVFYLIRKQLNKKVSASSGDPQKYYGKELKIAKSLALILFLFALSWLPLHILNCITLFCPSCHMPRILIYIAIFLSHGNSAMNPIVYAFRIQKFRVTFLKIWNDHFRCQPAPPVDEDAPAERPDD
Procedure, shortened: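 Bovine striatal membranes, radioligand displacement binding, 1 h after dosing, filter-based scintillation counting. Screened in duplicate at 25 uM, then concentration-response up to 50 uM; loss of specific binding relative to DMSO.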

[14] = target: human Serotonin, 5-Hydroxytryptamine Receptor 2A (5HT2A), HTR2A (gene 3356) (UniProt P28223); test: NVS_GPCR_h5HT2A: NovaScreen (NVS) G Protein-Coupled Receptor Assay for human Serotonin, 5-Hydroxytryptamine Receptor 2A (5HT2A) (AID 2283249)
Sequence of human Serotonin, 5-Hydroxytryptamine Receptor 2A (5HT2A), HTR2A (gene 3356) (P28223 whole entry, looked up): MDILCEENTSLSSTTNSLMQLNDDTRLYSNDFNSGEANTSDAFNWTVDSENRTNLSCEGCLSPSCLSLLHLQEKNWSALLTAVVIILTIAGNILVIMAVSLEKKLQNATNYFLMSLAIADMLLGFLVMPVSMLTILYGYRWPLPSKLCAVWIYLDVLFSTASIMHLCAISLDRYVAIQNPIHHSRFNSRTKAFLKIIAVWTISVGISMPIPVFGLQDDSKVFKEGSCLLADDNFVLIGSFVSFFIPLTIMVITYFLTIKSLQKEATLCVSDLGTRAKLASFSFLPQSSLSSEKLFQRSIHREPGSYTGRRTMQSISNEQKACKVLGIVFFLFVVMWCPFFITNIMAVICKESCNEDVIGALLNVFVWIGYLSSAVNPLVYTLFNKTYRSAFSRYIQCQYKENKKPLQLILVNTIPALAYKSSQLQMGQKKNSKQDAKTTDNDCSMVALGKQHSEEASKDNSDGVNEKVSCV
Procedure, shortened: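 Human cortex membranes, cell-free radioligand binding; filter-based scintillation read 1.5 h after dosing. Duplicate screen at 25 uM first; displacement of specific binding (loss of signal) versus DMSO.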

[15] = target: rat Constitutive Nitric Oxide Synthase (CNOS), Nos1 (gene 24598) (UniProt P29476); test: NVS_ENZ_rCNOS: NovaScreen (NVS) Enzymatic Assay for rat Constitutive Nitric Oxide Synthase (CNOS) (AID 2283236)
Procedure, shortened: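 Enzyme activity in rat brain membrane preparation, read 1 h after dosing by filter-based radiometric scintillation counting. Primary screen in duplicate at 25 uM; actives (e.g., ≥30% inhibition) then run in concentration-response up to 50 uM.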

[16] = test system: bovine Histamine 1 Receptor (H1), gene 281231; test: NVS_GPCR_bH1: NovaScreen (NVS) G Protein-Coupled Receptor Assay for bovine Histamine 1 Receptor (H1) (AID 2283246)
Procedure, shortened: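 Radioligand displacement on bovine cerebellar membranes, 1 h after dosing, filter-based scintillation read-out; loss of signal vs DMSO. Duplicate single-concentration screen at 25 uM, then concentration-response up to 50 uM for hits.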

[17] = target: rat Catechol-O-Methyl Transferase (COMT), Comt (gene 24267) (UniProt P22734); test: NVS_ENZ_rCOMT: NovaScreen (NVS) Enzymatic Assay for rat Catechol-O-Methyl Transferase (COMT) (AID 2283235)
Procedure, shortened: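 Cell-free enzyme activity with protein extracted from rat dorsal striatum, measured by HPLC with absorbance detection. Compounds screened at 25 uM in duplicate; actives then run in concentration-response up to 50 uM, loss of signal versus DMSO.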

Q: Which outcome [1] does the source give for O=C1NC(=O)C(c2ccccc2)(c2ccccc2)N1 here?
A: The outcome was “inactive”.

Q: Which results are given for CCCCCCCCCCCCCCOS(=O)(=O)O?
A: AC50 [2]: 30.2 µM (active); AC50 [3]: 9.7 µM (active); AC50 [4]: 25 µM (active); AC50 [5]: 20.3 µM (active); AC50 [6]: 39.1 µM (active)

Q: Which results are given for CCN(CC)CCOc1ccc(C(=C(Cl)c2ccccc2)c2ccccc2)cc1?
A: outcome [7]: inactive; AC50 [8]: 9.71 µM (active); AC50 [9]: 4.39 µM (active); AC50 [10]: 14.2 µM (active); AC50 [11]: 30 µM (active); AC50 [4]: 4.82 µM (active); AC50 [5]: 1.46 µM (active); outcome [12]: inactive; AC50 [6]: 5.6 µM (active)

Q: With NC(=Nc1ccccc1)Nc1ccccc1 as the molecule, how does the outcome [8] read?
A: Its outcome is “inactive”.

Q: And the outcome [2]?
A: Its outcome is “inactive”.

Q: And the outcome [9]?
A: Its outcome is “inactive”.

Q: What about the outcome [4] of the same molecule?
A: Its outcome is “inactive”.

Q: And the AC50 [12]?
A: The AC50 was 25 µM (active).

Q: For CN(C)C(=O)NC1(c2ccccc2)CCN(CC[C@@]2(c3ccc(F)c(F)c3)CN(C(=O)c3ccccc3)CCO2)CC1, which outcome [1] is on record?
A: The outcome was “inactive”.

Q: What about the outcome [8] of the same molecule?
A: The outcome was “inactive”.

Q: And the outcome [2]?
A: The outcome was “inactive”.

Q: And the AC50 [10]?
A: Its AC50 is 6.51 µM (active).

Q: And the outcome [13]?
A: The outcome was “inactive”.

Q: And the AC50 [14]?
A: Its AC50 is 13.1 µM (active).

Q: What about the outcome [4] of the same molecule?
A: Its outcome is “inactive”.

Q: And the AC50 [12]?
A: The AC50 was 3.94 µM (active).

Q: Which outcome [8] does the source give for Cn1cnc2c1c(=O)[nH]c(=O)n2C here?
A: Its outcome is “inactive”.

Q: And the outcome [9]?
A: Its outcome is “inactive”.

Q: Which outcome [2] does the source give for Cc1occc(=O)c1O here?
A: Its outcome is “inactive”.

Q: What about the outcome [14] of the same molecule?
A: Its outcome is “inactive”.

Q: With CCCCC(CC)COC(=O)CCCCCCCC(=O)OCC(CC)CCCC (stereo unspecified) as the molecule, how does the outcome [2] read?
A: Its outcome is “inactive”.

Q: With NC1CCCCC1 as the molecule, how does the AC50 [8] read?
A: The AC50 was 30.3 µM (active).

Q: For COC(=O)[C@H]1[C@H]2C[C@@H]3c4[nH]c5cc(OC)ccc5c4CCN3C[C@H]2C[C@@H](OC(=O)c2cc(OC)c(OC)c(OC)c2)[C@@H]1OC, which outcome [8] is on record?
A: The outcome was “inactive”.

Q: What about the AC50 [9] of the same molecule?
A: The AC50 was 19.5 µM (active).

Q: For Nc1nc(Cl)nc2c1ncn2[C@H]1C[C@H](O)[C@@H](CO)O1, which AC50 [2] is on record?
A: Its AC50 is 4.88 µM (active).

Q: And the AC50 [13]?
A: Its AC50 is 10.6 µM (active).

Q: For CC(=O)S[C@H](C(=O)N[C@H]1Cc2ccccc2[C@H]2CCC[C@@H](C(=O)O)N2C1=O)C(C)C, which outcome [15] is on record?
A: Its outcome is “inactive”.

Q: And the outcome [9]?
A: The outcome was “inactive”.

Q: With COc1ccc(OC(F)(F)F)cc1CN[C@H]1CCCN[C@H]1c1ccccc1 as the molecule, how does the outcome [1] read?
A: Its outcome is “inactive”.

Q: And the AC50 [8]?
A: Its AC50 is 15 µM (active).

Q: What about the outcome [2] of the same molecule?
A: The outcome was “inactive”.

Q: What about the AC50 [9] of the same molecule?
A: Its AC50 is 11.6 µM (active).

Q: And the AC50 [10]?
A: Its AC50 is 8.68 µM (active).

Q: What about the AC50 [16] of the same molecule?
A: The AC50 was 7.82 µM (active).

Q: And the AC50 [4]?
A: Its AC50 is 25 µM (active).

Q: And the outcome [5]?
A: The outcome was “inactive”.

Q: And the AC50 [12]?
A: Its AC50 is 25 µM (active).

Q: And the AC50 [6]?
A: Its AC50 is 9.71 µM (active).

Q: Which outcome [2] does the source give for CN(C)C(=O)NC1(c2ccccc2)CCN(CCC[C@]2(c3ccc(Cl)c(Cl)c3)CCCN(C(=O)c3ccccc3)C2)CC1 here?
A: The outcome was “inactive”.

Q: What about the AC50 [10] of the same molecule?
A: The AC50 was 1.3 µM (active).

Q: And the outcome [13]?
A: Its outcome is “inactive”.

Q: And the outcome [11]?
A: The outcome was “inactive”.

Q: What about the outcome [14] of the same molecule?
A: Its outcome is “inactive”.

Q: And the AC50 [4]?
A: The AC50 was 5.86 µM (active).

Q: What about the outcome [5] of the same molecule?
A: The outcome was “inactive”.

Q: And the AC50 [12]?
A: Its AC50 is 3.56 µM (active).

Q: With CCCCCCCCCC[N+](C)(C)[O-] as the molecule, how does the AC50 [8] read?
A: Its AC50 is 8.08 µM (active).

Q: Which outcome [17] does the source give for Oc1ccccc1O here?
A: The outcome was “inactive”.

Q: With O=C(O)CC(O)(CC(=O)O)C(=O)O as the molecule, how does the outcome [7] read?
A: The outcome was “inactive”.
